ATXN viability: cell viability loss in ATXN counter-screen. AID 651635. hit rate 0.49% among 400,000. S2 cells (HEK-293 line with an ATXN2-luciferase reporter) viability, CellTiter-Fluor protease fluorescence, 24 h. Potency, µM (doses to about 56.7 µM), hits mostly cytotoxic; note: nearly all actives have a fitted effect of over 40% in size
ATXN2 expr inh: reduces ATXN2 reporter expression in HEK-293 cells; HEK-293 ATXN2-luciferase reporter, luminescence, 24 h; hit rate 0.72% among 360,000; AID 1745845; Potency, µM (titrated, usually from 57 µM), for inactives: top-dose activity change, negative = inhibition, actives largely listed as inhibitors; note: % is set by controls: 0 for no effect and ±100 for the full control effect; nearly all actives have a fitted effect of over 55% in size
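ATXN2-luciferase reporter cells (luciferase flanked by upstream and downstream ATXN2 gene portions) were treated 24 h at 37 °C with compounds at up to 57 uM. SteadyGlo luminescence gave expression; GF-AFC fluorescence gave viability.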
HepG2 tox-1: HepG2 cytotoxicity, counter-screen for TGF-b inhibitors. HepG2 CAGA-GFP viability, ATP luminescence, 18 h. Potency, µM (highest dose often 46.1 µM), inactives show at the top dose activity change, negative = cytotoxicity, most hits filed as cytotoxic. hit rate 0.76% among 410,000
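HepG2 CAGA-GFP cells (1000/well, DMEM with 1% FBS) received compound, then TGF-beta at 500 pg/mL final, and were incubated 18 hours at 37 degrees C. Viability was read by CellTiter-Glo luminescence. Media-only wells were set as complete cell-killing and DMSO as no toxicity.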
TGFb SMAD3 inh: inhibitors of TGF-b signaling; HepG2 CAGA-GFP TGF-b/SMAD3 reporter, GFP fluorescence, 18 h; TGF-beta stimulated, 500 pg/mL final; Potency, µM (highest dose often 46.1 µM), for inactives: top-dose activity, negative = inhibition, usual class: inhibitors; hit rate 1.2% among 410,000; AID 588855; note: % is set by controls: 0 for no effect and ±100 for the full control effect; nearly all actives have a fitted effect of over 65% in size
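Read-out: total well GFP (ex488/em500-530) summed from mean per-cell fluorescence. Cells: HEPG2 CAGA-GFP, 1% FBS DMEM, 18 h at 37 degrees C with 500 pg/mL final TGF-beta. Unstimulated wells served as the full-inhibition control; stimulated DMSO wells = 0%.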
12-LOX inh: inhibitors of human 12S-lipoxygenase ALOX12; hit rate 1.1% among 580,000; P18054; purified 12hLO, xylenol orange hydroperoxide absorbance; Potency, µM (series often up to 108 µM), inactives show at the highest dose activity change, negative = inhibition, hits mostly inhibitors; AID 1671190; note: % is set by controls: 0 for no effect and ±100 for the full control effect
Target sequence (P18054 whole entry, looked up): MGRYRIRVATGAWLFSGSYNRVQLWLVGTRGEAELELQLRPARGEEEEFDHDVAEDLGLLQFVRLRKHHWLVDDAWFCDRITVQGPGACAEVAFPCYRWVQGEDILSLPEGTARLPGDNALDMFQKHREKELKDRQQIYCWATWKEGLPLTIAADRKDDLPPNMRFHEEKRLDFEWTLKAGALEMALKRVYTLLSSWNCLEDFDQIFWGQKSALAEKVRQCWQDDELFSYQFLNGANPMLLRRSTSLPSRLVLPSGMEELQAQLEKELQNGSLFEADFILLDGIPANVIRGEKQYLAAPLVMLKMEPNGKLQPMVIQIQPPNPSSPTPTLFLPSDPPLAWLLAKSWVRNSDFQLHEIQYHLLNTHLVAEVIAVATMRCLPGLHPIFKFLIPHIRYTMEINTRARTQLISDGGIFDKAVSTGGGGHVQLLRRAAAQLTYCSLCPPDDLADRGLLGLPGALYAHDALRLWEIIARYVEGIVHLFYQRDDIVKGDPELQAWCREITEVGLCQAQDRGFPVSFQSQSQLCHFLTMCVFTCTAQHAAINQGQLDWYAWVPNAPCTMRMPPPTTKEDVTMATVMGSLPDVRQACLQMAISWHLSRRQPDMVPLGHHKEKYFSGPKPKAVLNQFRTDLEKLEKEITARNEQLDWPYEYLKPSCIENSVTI
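Purified human 12hLO at 150 nM in 25 mM Hepes, 0.01% Triton X-100, pH 7.0, preincubated 15 min at room temperature with compound. Reaction started with 40 uM arachidonic acid, 30 min at room temperature. Hydroperoxide measured by Fe-xylenol orange, 573/405 nm absorbance ratio.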
TGFb CAGA inh: confirmation of TGF-b signaling inhibitors in HepG2 reporter cells; HepG2 CAGA-GFP TGF-b reporter, GFP fluorescence, 18 h; cells stimulated with TGF-beta, 500 pg/mL; shares compounds with TGFb SMAD3 inh; hit rate 63% among 1,600; Potency, µM (top dose mostly 46.1 µM), inactives show at the top dose activity, negative = inhibition, hits mostly inhibitors; note: % is set by controls: 0 for no effect and ±100 for the full control effect; nearly all actives have a fitted effect of over 65% in size
HepG2 tox-2: HepG2 cytotoxicity, TGF-b inhibitor counterscreen | shares compounds with TGFb SMAD3 inh | HepG2 CAGA-GFP viability, ATP luminescence, 18 h; cells stimulated with TGF-beta, 500 pg/mL | Potency, µM (highest dose often 46.1 µM), without a hit: top-dose activity, negative = cytotoxicity, actives largely listed as inhibitors | hit rate 27% among 1,600; note: % is set by controls: 0 for no effect and ±100 for the full control effect; nearly all actives have a fitted effect of over 70% in size
CCL64 TGFb inh: blocks TGF-b signaling in CCL64 reporter cells. hit rate 41% among 1,600. shares compounds with TGFb SMAD3 inh. Potency, µM (series often up to 46.1 µM), inactives show at the top dose activity, negative = inhibition, most hits filed as inhibitors. CCL64 CAGA-GFP reporter, TGF-b stimulated, GFP fluorescence, 18 h; note: nearly all actives have a fitted effect of over 65% in size
COP TGFb inh: blocks TGF-b signaling in HepG2 COP reporter. Potency, µM (top dose mostly 46.1 µM), inactives show at the highest dose activity, negative = inhibition, most hits filed as inhibitors. shares compounds with TGFb SMAD3 inh. HepG2 COP-GFP TGF-b reporter, GFP fluorescence, 18 h; cells stimulated by added recombinant TGF-beta. hit rate 3% among 1,600; note: nearly all actives have a fitted effect of over 70% in size
An asterisk follows results filed as active; i = inactive; ? = inconclusive; . = no result shown; ! = not confirmed by another sample; [ ] = another dose, or the depositor's remark. The list is not random: actives were taken first. Their share in the collection is about 2.7%. Calls come from the whole dose curve; as a rule, active = well fitted curve in the direction sought with a large enough effect; inconclusive = small, poorly fitted or top-dose-only effect, or another doubt; inactive = no such curve, though single readings can be large; an effect the other way counts as inactive or inconclusive. Potency is the fitted concentration of half-maximal effect.

SMILES	ATXN viability	ATXN2 expr inh	HepG2 tox-1	TGFb SMAD3 inh	12-LOX inh	TGFb CAGA inh	HepG2 tox-2	CCL64 TGFb inh	COP TGFb inh
CC(NC(=O)C1CCCN1S(=O)(=O)c1ccccc1)c1ccccc1 (centres undefined)	i	-12.6%	-28.2%	?	276.7%	?	7.4%	8.8%	0.7%
CC(NC(=O)c1ccc(Cl)cc1)C12CC3CC(CC(C3)C1)C2 (centres undefined)	.	.	.	.	3.1%	.	.	.	.
N#C/C(=C\c1ccc([N+](=O)[O-])cc1)c1ccccn1	i	60.8%	-28.2%	5.5%	-14.2%	.	.	.	.
O=C(/C=C/c1cccc(F)c1)NNC(=O)C1CCCCC1	.	.	.	.	25.8%	.	.	.	.
CCN1CCN(c2ccc(S(=O)(=O)N3CCCCC3)cc2NC(=O)c2ccc([N+](=O)[O-])o2)CC1	.	?	-106.0%	7.94µM*	?	10.3µM*	20.6µM*	16.4µM*	?
CC(=O)N(C)c1ccc(NC(=O)Cn2cnc3c2c(=O)n(C)c(=O)n3C)cc1	.	.	.	.	32.4%	.	.	.	.
Cc1cc(C)c2c(NC(=O)CCl)nn(C)c2n1	?	-3.7%[11.3 µM]	-12.7%	-3.4%	3.1%	.	.	.	.
CC(C)(C)CC(=O)NCC(O)c1ccccc1C(F)(F)F (centres undefined)	.	.	.	.	-1.9%	.	.	.	.
CCOc1ccc(N(CC(=O)Nc2ccc(C)cc2)S(=O)(=O)c2c(C)noc2C)cc1	i	-2.9%	-3.0%	11.5%	-21.2%	.	.	.	.
COc1cc(/C=C2\S/C(=N/S(=O)(=O)c3ccc(C)cc3)NC2=O)c([N+](=O)[O-])cc1OC	.	.	1.0%	-14.4%	?	.	.	.	.
O=S(=O)(Nc1ccc(C(O)(C(F)(F)F)C(F)(F)F)cc1)c1cccc2cccnc12	?	?	-30.4%	17.8µM*	?	14.6µM*	-20.5%	-24.7%	39.5%
COc1ccc(-c2nnn(CC(=O)N3CCN(c4ccccc4OC)CC3)n2)cc1	i	-2.8%	-24.8%	3.55µM*	2.7%	-17.0%	0.3%	?	-4.2%
Cc1c(/C=N\NC(=O)C2COc3ccccc3O2)c2ccccc2n1C (centres undefined)	?	13.7%	-2.0%	8.91µM*	16.6%	5.8µM*	-13.4%	6.51µM*	-4.9%
C=CCn1c(COc2ccccc2F)nnc1SCC(=O)Nc1cc2oc3ccccc3c2cc1OC	i	-15.3%	-8.9%	?	0.0%	?	-25.8%	?	14.9%
CCC(=O)N1CCN(c2ccc(NC(=O)c3ccc([N+](=O)[O-])o3)cc2Cl)CC1	?	?	-87.3%	7.94µM*	?	3.66µM*	9.2µM*	20.6µM*	-14.6%
O=C(C(=O)c1cc(Br)ccc1O)c1cc(Br)ccc1O	?	?	-34.7%	6.31µM*	?	6.51µM*	11.6µM*	4.61µM*	81.4%
C=CCCCOc1ccc(/C=C/C(=O)c2ccc(OCCCCC)cc2)cc1	.	.	.	.	0.2%	.	.	.	.
CC(C)C[C@@H](CN1CCC[C@@H]1CN1C(=S)NC[C@@H]1Cc1ccc(O)cc1)N1C[C@H](Cc2ccccc2)N(CCc2ccccc2)C1=S	?	?	-5.9%	15.8µM*	.	?	-29.9%	?	26.1%
OCC1(Cc2ccccc2)CCN(Cc2cnc(-c3ccc(Cl)cc3)nc2)CC1	i	22.1%	15.8µM*	8.91µM*	?	-10.3%	?	0.3%	35.6%
COc1ccccc1NS(=O)(=O)c1ccc(-c2cnc(C3CC3)o2)cc1	i	.	-23.6%	11.2µM*	1.0%	?	?	?	3.7%
O=C(O)CCNS(=O)(=O)c1ccc(F)c(Cl)c1	.	.	.	.	8.5%	.	.	.	.
CCCCN(CC)C(=O)c1cccc2c(C)c(C)[nH]c12	.	.	.	.	-12.7%	.	.	.	.
CC(C)(C)c1ccc(Cn2nnc3c(=O)[nH]c(C4CCN(C(=O)c5ccco5)CC4)nc32)cc1	i	-19.3%	-20.2%	12.6µM*	?	18.4µM*	?	-20.6%	3.9%
Cc1ccc(OCCNC(=O)[C@H]2O[C@@H](n3cnc4c(N)ncnc43)[C@H](O)[C@@H]2O)cc1C	i	-27.7%	-20.8%	?	-3.7%	?	-9.9%	-1.8%	-20.4%
COc1ccc(CCNC(=O)CN(c2ccc(Br)c(C)c2)S(C)(=O)=O)cc1OC	.	.	.	.	-6.2%	.	.	.	.
SMILES	ATXN viability	ATXN2 expr inh	HepG2 tox-1	TGFb SMAD3 inh	12-LOX inh	TGFb CAGA inh	HepG2 tox-2	CCL64 TGFb inh	COP TGFb inh
CC(=O)Nc1ccc2nc(NC(=O)c3ccc([N+](=O)[O-])o3)sc2c1	i	2.5%	-0.4%	5.01µM*	19.2%	1.84µM*	20.6µM*	?	20.7%
CN(C(=S)NC(=O)c1ccccc1Br)C1CCCCC1	i	-12.6%	-23.0%	?	-23.4%	-19.8%	-13.5%	8.6%	1.5%
Cn1c(NCC2CCCCC2)nc2cc(-c3ccsc3)sc2c1=O	i	-4.3%	-16.4%	?	-25.8%	23.1µM*	?	?	23.4%
Cc1cc(C)c(S(=O)(=O)NC2CC3CCC2C3)c(C)c1 (centres undefined)	i	20.9%	-30.4%	?	10.6%	?	-1.7%	-16.6%	-4.6%
COc1cccc2c1C(CO)N1C(C#N)C3CC(C(=O)O)C(C1C2)N3C (centres undefined)	i	0.282µM*	16.1%	1.26µM*	5.0%	0.651µM*	0.517µM*	7.31µM*	-3.6%
COC(=O)Cn1cc(/C=C2/SC(=O)N(C(C)C)C2=O)c2ccccc21	.	.	.	.	-21.2%	.	.	.	.
CCCc1cc(=O)n2[nH]cc(-c3ccc(Cl)cc3)c2n1	?	10µM*	11.2µM*	5.01µM*	0.0%	25.9µM*	?	11.6µM*	86.6%
COc1ccc(-c2cc(C(=O)N(C)CC(=O)Nc3cccc(F)c3)c3ccccc3n2)cc1	?	-9.7%	-10.7%	?	?	18.4µM*	?	?	82.1%

Bioassay records: PubChem BioAssay, National Center for Advancing Translational Sciences (NCATS)
